About 79,000 compounds went through this panel and 15% of them were active in at least one assay; those are over-represented in the sample as a whole. Calls of active or inactive are those of the source. Cut-off read from the data, not from the text of the source: active = growth inhibition above about 70%; inactive = the rest.
How the values were obtained:
[1] = NCI Yeast Anticancer Drug Screen. Data for the rad52 strain (AID 147);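 note: 0% = growth of vehicle-treated control cultures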; settings: S. cerevisiae rad52 mutant growth inhibition, stronger effect = higher value
Procedure, shortened: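 Screen used a yeast mutant impaired in DNA repair. After compound exposure, growth was measured. Values reflect inhibition compared with vehicle-treated cells.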

[2] = NCI Yeast Anticancer Drug Screen. Data for the wt1 strain (AID 149);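 note: 0% = growth of vehicle-treated wt1 cultures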; settings: S. cerevisiae wt1 strain (SPY 50644) growth inhibition, stronger effect = higher value
Procedure, shortened: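 Yeast wt1 strain exposed to compounds; growth inhibition measured relative to vehicle-treated controls.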

[3] = NCI Yeast Anticancer Drug Screen. Data for the rad50EPP+ strain (AID 151);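 note: 0% = growth of vehicle-treated control cultures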; settings: S. cerevisiae rad50 mutant strain, stronger effect = higher value
Procedure, shortened: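 Exposing the rad50EPP+ strain to each compound, growth was compared with vehicle-only cultures to give inhibition.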

[4] = NCI Yeast Anticancer Drug Screen. Data for the rad50 strain (AID 155);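 note: 0% = growth of vehicle-only cultures of the same strain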; settings: S. cerevisiae rad50 strain growth inhibition, stronger effect = higher value
Procedure, shortened: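 Yeast carrying a defined DNA repair defect were exposed to test compounds, and growth was compared with vehicle-treated controls to give percent inhibition.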

[5] = NCI Yeast Anticancer Drug Screen. Data for the rad14 strain (AID 159);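 note: 0% = growth of vehicle-treated control cultures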; settings: S. cerevisiae rad14 strain growth inhibition, stronger effect = higher value
Procedure, shortened: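 Yeast cells carrying a defined DNA-repair defect were exposed to compounds, and growth inhibition was calculated relative to vehicle-treated control cultures.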

[6] = NCI Yeast Anticancer Drug Screen. Data for the sgs1 mgt1 strain (AID 161);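 note: 0% = growth of cultures given vehicle only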; settings: S. cerevisiae sgs1 mgt1 strain, stronger effect = higher value
Procedure, shortened: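 This yeast growth screen uses a strain with defined DNA-repair lesions; compound-treated growth is compared with vehicle-treated growth.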

[7] = NCI Yeast Anticancer Drug Screen. Data for the CLN2oe strain (AID 163);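 note: 0% = growth of vehicle-only control cultures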; settings: S. cerevisiae CLN2oe strain, stronger effect = higher value
Procedure, shortened: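 Values reflect how much compound exposure reduced yeast growth, referenced to vehicle-exposed cells. Assay organism is a strain with a defined genetic change affecting cell-cycle control.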

[8] = NCI Yeast Anticancer Drug Screen. Data for the cln2 rad14 strain (AID 165);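 note: 0% = growth equal to vehicle treated cultures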; settings: S. cerevisiae cln2 rad14 strain, stronger effect = higher value
Procedure, shortened: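 Relative to vehicle controls, growth inhibition of compound-treated cln2 rad14 yeast was recorded.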

[9] = NCI Yeast Anticancer Drug Screen. Data for the bub3 strain (AID 167); settings: S. cerevisiae bub3 mutant strain, stronger effect = higher value
Procedure, shortened: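 Compounds were applied to a genetically altered yeast strain carrying a cell-cycle control defect. Growth inhibition was scored against vehicle-treated controls.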

[10] = NCI Yeast Anticancer Drug Screen. Data for the wt2 strain (AID 169);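 note: 0% = growth of vehicle-treated yeast cultures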; settings: S. cerevisiae wt2 strain growth inhibition, stronger effect = higher value
Procedure, shortened: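 Values express reduction in yeast growth under compound treatment, referenced to vehicle-treated cells.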

[11] = NCI Yeast Anticancer Drug Screen. Data for the mlh1 strain (AID 171);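 note: 0% = growth of vehicle-treated control cultures of the same strain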; settings: S. cerevisiae mlh1 strain growth inhibition, stronger effect = higher value
Procedure, shortened: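 Steps: expose the defined-mutant yeast strain to compound; expose a parallel culture to vehicle; measure growth; express compound effect as inhibition relative to the vehicle culture.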

[12] = NCI Yeast Anticancer Drug Screen. Data for the sgs1 strain (AID 173);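 note: 0% = growth of vehicle-only control cultures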; settings: S. cerevisiae sgs1 mutant, stronger effect = higher value
Procedure, shortened: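 Treat defined-mutant yeast with compound; measure growth; calculate inhibition relative to vehicle-treated cells.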

[13] = NCI Yeast Anticancer Drug Screen. Data for the mlh1 rad18 strain (AID 175); settings: S. cerevisiae mlh1 rad18 strain growth inhibition, stronger effect = higher value
Procedure, shortened: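 Test agents were incubated with a yeast strain of defined genotype (DNA damage repair defect). Inhibition of growth was derived by comparison with vehicle-exposed cultures.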

[14] = NCI Yeast Anticancer Drug Screen. Data for the rad18 strain (AID 177); settings: S. cerevisiae rad18 mutant growth inhibition, stronger effect = higher value
Procedure, shortened: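 A genetically defined yeast mutant impaired in DNA damage repair was treated with test compounds, then its growth was measured against cultures receiving vehicle alone.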

[15] = at 5.0 µM (retest, dose inferred, filed as 0.5)
[16] = at 50.0 µM (retest, dose inferred, filed as 5.0)

Measured: growth inhibition

O=C1c2ccccc2C(=O)c2cc(S(=O)(=O)Nc3ccccc3)ccc21
active: [4]; at 50.0 µM 96.2% | [6]; at 50.0 µM 96.2% | [8]; at 50.0 µM 92.2% | [9]; [16] 84% | [9]; at 50.0 µM 96.1% | [13]; [15] 77% | [13]; [16] 75% | [13]; at 50.0 µM 97.7%
inactive: [1]; at 1.2 µM 0% | [1]; at 3.7 µM 7% | [1]; at 11.0 µM 16% | [1]; at 33.0 µM 26% | [1]; at 100.0 µM 19% | [2]; at 1.2 µM 5% | [2]; at 3.7 µM 9% | [2]; at 11.0 µM 8% | [2]; at 33.0 µM 9% | [2]; at 100.0 µM 4% | [3]; at 1.2 µM 9% | [3]; at 3.7 µM 21% | [3]; at 11.0 µM 34% | [3]; at 33.0 µM 45% | [3]; at 100.0 µM 47% | [4]; at 1.2 µM 1% | [4]; at 3.7 µM 7% | [4]; [15] 60% | [4]; at 11.0 µM 11% | [4]; at 33.0 µM 23% | [4]; [16] 49% | [4]; at 100.0 µM 22% | [5]; at 1.2 µM -1% | [5]; at 3.7 µM 1% | [5]; at 11.0 µM 7% | [5]; at 33.0 µM 12% | [5]; at 100.0 µM 11% | [6]; [15] 51% | [6]; [16] 61% | [7]; at 1.2 µM -6% | [7]; at 3.7 µM -15% | [7]; at 11.0 µM 5% | [7]; at 33.0 µM 7% | [7]; at 100.0 µM 2% | [8]; [15] 22% | [8]; [16] 37% | [9]; at 1.2 µM 0% | [9]; at 3.7 µM 4% | [9]; [15] 58% | [9]; at 11.0 µM 24% | [9]; at 33.0 µM 33% | [9]; at 100.0 µM 25% | [10]; at 1.2 µM 3% | [10]; at 3.7 µM 6% | [10]; at 11.0 µM 9% | [10]; at 33.0 µM 14% | [10]; at 100.0 µM 8% | [11]; at 1.2 µM 0% | [11]; at 3.7 µM 2% | [11]; at 11.0 µM 10% | [11]; at 33.0 µM 14% | [11]; at 100.0 µM 12% | [12]; at 1.2 µM 2% | [12]; at 3.7 µM 5% | [12]; at 11.0 µM 18% | [12]; at 33.0 µM 22% | [12]; at 100.0 µM 18% | [14]; at 1.2 µM 0% | [14]; at 3.7 µM 2% | [14]; at 11.0 µM 9% | [14]; at 33.0 µM 19% | [14]; at 100.0 µM -78%

[Pt].c1ccc(P(CCP(c2ccccc2)c2ccccc2)CCP(c2ccccc2)c2ccccc2)cc1
inactive: [1]; at 1.2 µM -15% | [1]; at 3.7 µM 2% | [1]; at 11.0 µM 7% | [2]; at 1.2 µM -1% | [2]; at 3.7 µM 6% | [2]; at 11.0 µM 19% | [3]; at 1.2 µM -8% | [3]; at 3.7 µM -1% | [3]; at 11.0 µM 11% | [3]; at 33.0 µM 61% | [5]; at 1.2 µM 4% | [5]; at 3.7 µM -2% | [5]; at 11.0 µM 22% | [7]; at 1.2 µM -18% | [7]; at 3.7 µM -4% | [7]; at 11.0 µM 4% | [10]; at 1.2 µM -7% | [10]; at 3.7 µM -4% | [10]; at 11.0 µM 2% | [11]; at 1.2 µM 5% | [11]; at 3.7 µM -5% | [11]; at 11.0 µM -1% | [12]; at 1.2 µM 2% | [12]; at 3.7 µM 5% | [12]; at 11.0 µM 41%
active: [1]; at 33.0 µM 89% | [1]; at 100.0 µM 84% | [2]; at 33.0 µM 94% | [2]; at 100.0 µM 90% | [3]; at 100.0 µM 85% | [5]; at 33.0 µM 81% | [5]; at 100.0 µM 91% | [7]; at 33.0 µM 95% | [7]; at 100.0 µM 88% | [10]; at 33.0 µM 83% | [10]; at 100.0 µM 93% | [11]; at 33.0 µM 94% | [11]; at 100.0 µM 92% | [12]; at 33.0 µM 96% | [12]; at 100.0 µM 94%

Reference: PubChem BioAssay (NCI)
